# Results taken from PubChem BioAssay (NCI).
# About 83,000 compounds went through this panel and 20% of them were active in at least one assay; those are over-represented in the sample as a whole.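 96-well plates, one dose, 48 hours. Percent growth reported; active if below 10.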 Unmarked numbers belong to inactive results. Active and inactive are the calls of the source.
# Columns and labels:
# Experiment in all cases: NCI-60 one-dose screen, 48 h (100 = growth as untreated, 0 = no growth, -100 = all killed)
# Conditions in all cases: 10 µM unless noted
# DU-145 prostate = tested on: DU-145 prostate
# K-562 leukemia = tested on: K-562 leukemia
# MDA-MB-231 breast = tested on: MDA-MB-231 breast
# RXF 393 renal = tested on: RXF 393 renal
# SF-268 CNS = tested on: SF-268 CNS
# SF-295 CNS = tested on: SF-295 CNS
# SF-539 CNS = tested on: SF-539 CNS
# M14 melanoma = tested on: M14 melanoma
# MALME-3M melanoma = tested on: MALME-3M melanoma
SMILES,growth (DU-145 prostate),growth (K-562 leukemia),growth (MDA-MB-231 breast),growth (RXF 393 renal),growth (SF-268 CNS),growth (SF-295 CNS),growth (SF-539 CNS),growth (M14 melanoma),growth (MALME-3M melanoma)
O=C(NO)c1ccc(Cn2c(=O)n(CCc3ccccc3)c(=O)c3ccccc32)cc1,30.5%,35.4%,39%,15.8%,46.4%,22.1%,12.1%,22.2%,
CC(C)(C)CC(C)(C)Nc1c(-c2c(O)c3ccccc3oc2=O)nc2c(Cl)cc(C(F)(F)F)cn12,114%,94%,100%,110%,107%,95.9%,99.1%,92.2%,
CCc1nc2cc(/C=C/C(=O)NO)c(F)cc2c(=O)n1CCc1ccccc1,4.01% (active),6.83% (active),15.5%,-21.3% (active),8.51% (active),13.5%,1.7% (active),3.41% (active),
CCc1ccc(/C=C/c2ccc(O)c3ncccc23)[n+](C)c1,42.8%,,90.9%,,47.7%,58.5%,62.7%,47.6%,63.5%
CCN(CC)Cc1cc(Nc2cc(C(F)(F)F)c(C#N)c3nc4ccccc4n23)ccc1O,25.1%,11.3%,-8.6% (active),0.263% (active),26.7%,5.79% (active),5.91% (active),24.3%,
O=C(NO)c1ccc(Cn2c(=O)n(-c3ccccc3F)c(=O)c3ccccc32)cc1,6.2% (active),1.13% (active),21.3%,-44.8% (active),1.99% (active),-44.3% (active),-12.8% (active),-22.6% (active),
O=C1/C(=C\c2cccc(OCCCCCOc3ccc(Cl)cc3)c2)N=C2SCCCN12,84%,41.7%,54.2%,71.2%,81.3%,43%,77.4%,44.5%,
CCN(CC)CCCC(C)Nc1cc(-c2ccc(C(F)(F)F)cc2)c(C#N)c2nc3ccccc3n12 (centres undefined),7.4% (active),-46.1% (active),-38% (active),-75.7% (active),14.6%,-25.9% (active),-75.1% (active),-69.6% (active),
N#Cc1c(-c2ccc(C(F)(F)F)cc2)c(F)c(NCCC2CCC(O)C2)n2c1nc1ccccc12 (centres undefined),47.2%,25.9%,22.1%,41.4%,70.7%,55.4%,71.1%,18.4%,
OCCNC(=S)Nc1ccc(-c2nc(N3C[C@H]4CC[C@@H](C3)O4)c3cccn3n2)cc1,8.77% (active),19.1%,4.21% (active),-31.4% (active),9.25% (active),-34.3% (active),-12.2% (active),5.27% (active),
COc1cnc2c(c1)C(=O)c1c-2n(CCCN2CCC(N)CC2)c(=O)c2cc([N+](=O)[O-])ccc12,13.2%,49.2%,57.9%,64.4%,50%,24.2%,70.3%,52.9%,
CC(=O)OCCC/C(=C\c1ccc2ccccc2c1)[N+](=O)[O-],-93.6% (active),,-58.8% (active),,-74.2% (active),18%,-99% (active),-70.9% (active),-53.5% (active)
CCc1nc2cc(/C=C/C(=O)NO)ccc2c(=O)n1CCc1ccc(OC)cc1,7.21% (active),8.06% (active),16.8%,-25% (active),26.4%,21.3%,26.5%,16.3%,
CCNCCNc1cc(-c2ccc(Cl)c(Cl)c2)c(C#N)c2nc3ccccc3n12,-93.7% (active),-65.3% (active),-77.5% (active),-91% (active),-79.6% (active),-92.3% (active),-87.5% (active),-73.8% (active),
CC(=Nc1ccccc1)C1=C(O)C(Cc2ccc(O)cc2)NC1=O (centres undefined),-28.6% (active),,11.3%,,11.5%,-41.1% (active),-33.7% (active),0.122% (active),58.6%
CCc1ccc(C2=C(O)C(=O)C(c3ccc(CC)cc3)=C(O)C2=O)cc1,13.8%,,-0.828% (active),,0.61% (active),-27.2% (active),-71.8% (active),4.98% (active),-15.1% (active)
O=C(Nc1ccc(C(=O)Nc2ccc(C3=NCCCN3)cc2)cc1)Nc1ccc(C2=NCCCN2)cc1,96.1%,,92.4%,,110%,85.3%,87.2%,87%,69.5%
COC(=O)c1[nH]cnc1/N=N/N(C)CCO,110%,,118%,,93%,112%,95%,101%,119%
COc1cc(OC)c(C(=O)/C=C/c2cc3c(cc2OCc2ccccc2)OC(C)(C)CC3)cc1CC=C(C)C,51.9%,,52.4%,,49.1%,66.9%,79.4%,68.2%,77.8%
Nc1nc(=S)c2ncn(C3OC(COC(=O)c4ccc(Cl)cc4)C(OC(=O)c4ccc(Cl)cc4)C3OC(=O)c3ccc(Cl)cc3)c2[nH]1 (centres undefined),105%,,88%,,90.4%,114%,89.9%,99.4%,102%
O=CC(OC(=O)c1ccccc1)C(OC(=O)c1ccccc1)C(COC(c1ccccc1)(c1ccccc1)c1ccccc1)OC(=O)c1ccccc1 (centres undefined),86%,,48.4%,,38.5%,93.5%,76.5%,53.4%,67.9%
CCCC(=O)OCC1OC(n2cnc3c(=S)nc[nH]c32)C(OC(=O)CCC)C1OC(=O)CCC (centres undefined),42.1%,,45.2%,,52.5%,36.8%,22.1%,13%,51.8%
CCN(CC)CCNc1ccc(N=Nc2cnc3ccccc3c2)c2ccccc12,-85.1% (active),,-87.6% (active),,-77.7% (active),-53.9% (active),-97.4% (active),-67.3% (active),-56.5% (active)
COc1ccc(-n2c(=O)c3ccccc3n(Cc3ccc(C(=O)NO)cc3)c2=O)cc1,20.2%,1.76% (active),47.4%,-41.6% (active),32.5%,4.34% (active),-10.6% (active),-7.23% (active),
C=C1C(=O)O[C@H]2[C@H]1CC/C(C=Nc1c(N)cc(C(F)(F)F)cc1C(F)(F)F)=C\CC[C@@]1(C)O[C@@H]21,5.82% (active),-4.88% (active),-49.5% (active),-81.6% (active),1.5% (active),49.7%,-84.5% (active),-61.2% (active),
CC(=O)Oc1ccccc1C(=O)N=C1[Se]CCN1C(=O)c1ccccc1OC(C)=O,-44.2% (active),8.83% (active),-22.2% (active),-72.5% (active),-77.1% (active),-67.6% (active),-79.4% (active),-57.7% (active),
CCOC(=O)Sc1ncnc2nc[nH]c12,38%,,45.7%,,65.8%,36.8%,36.7%,,59.2%
CCCC(=O)OCC1OC(n2cnc3c(=S)nc(N)[nH]c32)C(OC(=O)CCC)C1OC(=O)CCC (centres undefined),27.3%,,38.9%,,38.8%,19.8%,26.7%,,29.9%
O=C(Nc1ccc(C2=NCCCN2)cc1)c1ccc(C(=O)Nc2ccc(C3=NCCCN3)cc2)nc1,122%,,104%,,106%,110%,104%,102%,117%
O=C(NCCO)Nc1ccc(-c2nc(N3CCOCC3)c3cccn3n2)cc1,11.4%,34.4%,4.2% (active),-33.9% (active),11.1%,-23.3% (active),0.904% (active),6.09% (active),
